One assay can be described thus: small-molecule microarray binders of probe aShh, primary screen, biochemical, biotinylated probe, 635/667 nm fluorescence (AID 1114).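 Further: probe is biotin-labelled aShh protein from a stem cell growth factor screen; measures binding of labelled protein to compounds printed on the slide; score merges feature fluorescence at 667 nm with signal-to-noise.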 The following applies: higher = more signal.
The molecule `CCOC(=O)C[C@H]1[C@H](OC(=O)Cc2ccc3c(c2)OCO3)[C@@H](NC(=O)C2CCCCC2)c2cc(OCCCO)ccc2N1C(=O)c1ccccc1` came in with a composite z-score of -0.147. Molecule `O=C(NCc1ccc(F)cc1)[C@H]1C[C@H]2C(=O)NCC(=O)N2[C@H]1c1ccc(O)cc1` returned a composite z-score of -0.0553.

As for `CN(C)c1ccc(C(O)C2C=CC3C(=O)NC(=O)C3N2Nc2ccccn2)cc1` (centres undefined), the composite z-score is -0.154. In the case of `COc1ccc([Si](C)(C)[C@@H]2[C@@H](CC(=O)N(CCO)Cc3ccccc3)O[C@]3(C(=O)N(Cc4cccc(N5CCCCC5=O)c4)c4ccccc43)[C@H]2C)cc1`, the composite z-score came out at 0.128. Molecule `CCOC(=O)C[C@H]1[C@H](OC(=O)c2ccc(C(=O)c3ccccc3)cc2)[C@@H](NC(=O)C2CCCCC2)c2cc(OCCCO)ccc2N1C(=O)c1ccc2ccccc2n1` came in with a composite z-score of -0.243.

A short description of the next assay: small-molecule microarray binders of probe aNog, primary screen, biochemical, biotinylated probe, 635/667 nm fluorescence (AID 1115).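 Further: probe is biotinylated aNog protein used at 0.15 µg/mL for 1 h at 4 C; z-score combines 667 nm fluorescence of each spot with its signal to noise.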 The following applies: higher = more signal.
In turn, `CS(=O)(=O)CCOC(=O)C1=CC(CCCO)=CC(c2ccc(CN3CCCC3)cc2)N(Cc2sc3ccccc3c2Cl)C=C1C(=O)OCCS(C)(=O)=O` (centres undefined) registered a composite z-score of 1.49. The same measure, in the same setting: to `CCOc1cc(C(O)C2C=CC3C(=O)NC(=O)C3N2Nc2ccc(Cl)cc2Cl)ccc1O` (centres undefined) belongs 0.119. Same read-out and setting: to `Cc1cc(C)c(C(O)C2C=CC3C(=O)N(c4ccccc4)C(=O)C3N2Nc2ccccc2F)c(C)c1` (centres undefined) belongs 1.32; to `CCOC(=O)C[C@H]1[C@H](OC(=O)Cc2ccc3c(c2)OCO3)[C@@H](NC(=O)c2ccc3ccccc3n2)c2cc(OCCCO)ccc2N1C(=O)c1ccccc1`, 0.0589; to `NCCCCCNC(=O)[C@@H]1C[C@@H]2C(=O)N[C@@H](CCCCN)C(=O)N2[C@@H]1c1ccc(O)cc1`, -0.103. Molecule `O=C(C1N=C(c2ccc(OCCCO)cc2)N(c2ccccc2)O1)N1CCCCC1` (centres undefined) came in with a composite z-score of 0.411.

The molecule `C=CCC(OC(C)=O)[C@@H]1[C@@H](N(Cc2ccc(-c3ccccc3)cc2)C(=O)c2ccc(-c3ccccc3)cc2)c2cc(OCCCO)ccc2N1C(=O)c1ccc2ccccc2c1` (some centres undefined) had a composite z-score of -0.284.

As for `CCCC[C@@H](O)C1=C(COC)C[C@H]2C(=O)N(Cc3ccccc3)C(=O)[C@H]2[C@H]1CO`, the composite z-score is 0.116. For `COc1ccc(CCNC(=O)[C@@]2(Sc3ccc(C)cc3)CC(=O)N(Cc3ccccc3C(F)(F)F)[C@@H]2c2ccc(CO)cc2I)cc1`, the composite z-score amounted to 0.924. Same read-out and setting: under `CCC#CCN(Cc1ccccc1Br)[C@H](/C=C/C1CC1)[C@@H](O)Cc1ccccc1` stands -0.209; under `NCCCCCNC(=O)[C@H]1C[C@H]2C(=O)N3CCC[C@H]3C(=O)N2[C@H]1c1cccc(OCCO)c1`, -0.403. On the same count and under the same terms, to `CC(C)[Si](C#CCCCC#N)(O[C@H](c1ccccc1)c1cn(Cc2ccccc2)nn1)C(C)C` belongs 0.111; to `CC(C)N1CC=CC23O[C@@H]4C=CCCOC(=O)C4[C@H]2C(=O)N(CCCO)[C@@H]3C1=O` (some centres undefined), -0.0546; to `[N-]=[N+]=Nc1ccccc1C[C@]1(C(=O)NCC(O)CO)COC(c2ccc(OCCCO)cc2)=N1` (some centres undefined), -0.236. Still for that read-out and setting: under `COCC(=C=CC[C@H](O)c1ccc(CO)o1)CCO` stands 0.502; under `CC(C)C(CO)N1C(=O)[C@@H]2[C@H]3C(=O)OCC=C[C@H]3OC23C=CCN(c2ccc(Cl)cc2)C(=O)[C@@H]13` (some centres undefined), -0.196; under `COc1ccc([Si](C)(C)[C@H]2[C@H](CC(=O)N3Cc4ccccc4C[C@H]3CO)O[C@@]3(C(=O)N(Cc4ccc(N5CCOC5=O)cc4)c4ccccc43)[C@@H]2C)cc1`, -0.267.

`CCCC[C@@H](O)C1=C(COc2ccccc2)C[C@H]2C(=O)N(Cc3ccccc3)C(=O)[C@H]2[C@H]1CO` gave a composite z-score of -0.213. On the same count and under the same terms, under `C[C@@H]1NC(=O)[C@@H](Cc2ccccc2)NC(=O)[C@@]23C(=O)N[C@@H](Cc4ccccc4)C2[C@H](C)[C@@]2(C)O[C@H]2C3/C=C/C/C=C\CNC1=O` (some centres undefined) stands -0.281; under `[N-]=[N+]=Nc1ccccc1C[C@]1(C(=O)NCCN2CCOCC2)COC(c2ccc(OCCCO)cc2)=N1`, 0.624; under `CC(C)C(CO)N1C(=O)[C@@H]2C3C(=O)OCCC/C=C\[C@H]3OC23C=CCN(c2ccc4ccccc4c2)C(=O)[C@@H]13` (some centres undefined), 0.117. Still for that read-out and setting: to `C=C(/C(=C/C[C@H](OC(=O)c1ccncc1)c1ccc(CO)o1)c1cnc2ccccc2c1)C(C)C` belongs 0.181; to `C=CCOC(=O)[C@@H]1[C@H]2C(=O)O[C@H](c3ccccc3)[C@H](c3ccccc3)N2[C@H](c2ccc(OCCOC(=O)[C@@H]3C[C@@H]4C(=O)N[C@@H](CCCC[N+](C)(C)C)C(=O)N4[C@@H]3c3ccc(O)cc3)cc2)[C@@]12C(=O)Nc1ccc(I)cc12`, 0.559. Still for that read-out and setting: under `CCCCC(O)C1C=CC2C(=O)N(C)C(=O)C2N1N(c1ccccc1)c1ccccc1` (centres undefined) stands 1.53.

(Values after PubChem BioAssay.)
